Our source for the growth values is PubChem BioAssay (NCI).

Some test systems named below: HT29 colon; SNB-75 CNS; SNB-19 CNS; U251 CNS; SK-MEL-5 melanoma; UACC-62 melanoma; LOX IMVI melanoma; SK-MEL-28 melanoma; SK-MEL-2 melanoma; EKVX NSCLC; SN12C renal; UO-31 renal; TK-10 renal; ACHN renal; CAKI-1 renal; A498 renal; CCRF-CEM leukemia; MOLT-4 leukemia; SR leukemia.
What all share (test): NCI-60 one-dose screen, 48 h (100 = growth as untreated, 0 = no growth, -100 = all killed)
What all share (conditions): 10 µM unless noted

Compounds without any hit were thinned out: in the full panel of roughly 83,000, 20% have a hit.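 Cell lines were cultured in 96-well plates, exposed to a single compound concentration, and assessed for percent growth 48 hours later.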 A number with no mark means an inactive call. Active and inactive are the calls of the source. How the source made its calls: active means growth percent below 10; inactive means the rest.

`O=C1c2ccccc2C(=O)c2c1cccc2-n1nnc2ccccc21`: the growth in the assay on HT29 colon is 106%; in the assay with SNB-75 CNS, 90.8%; in the assay with SNB-19 CNS, 104%; with U251 CNS it was 99.8%; in the assay with SK-MEL-5 melanoma it was 112%; with UACC-62 melanoma, 103%. The growth was 100% in the assay with LOX IMVI melanoma; 118% in the assay on SK-MEL-28 melanoma; 79.3% with SK-MEL-2 melanoma; 112% in the assay with EKVX NSCLC; 106% in the assay with SN12C renal; 76% in the assay on UO-31 renal. The growth in the assay with TK-10 renal is 121%; with ACHN renal it was 103%; in the assay on CAKI-1 renal, 105%; in the assay with A498 renal it was 88.4%; in the assay with CCRF-CEM leukemia, 80.9%; with MOLT-4 leukemia, 96%. In addition, the growth with SR leukemia is 104%.
Regarding `Cc1ccc([N+](=O)[O-])cc1NC(=O)Nc1cccc(F)c1`, the growth with HT29 colon was 79.8%; in the assay with SNB-75 CNS, 90.2%; with SNB-19 CNS, 64.1%; in the assay on U251 CNS it was 64.3%; in the assay with SK-MEL-5 melanoma it was 60.5%; in the assay with UACC-62 melanoma it was 71.8%. Further, the growth in the assay on LOX IMVI melanoma was 82.4%; in the assay with SK-MEL-28 melanoma, 108%; in the assay on SK-MEL-2 melanoma, 86%; in the assay with EKVX NSCLC, 48.6%; in the assay with SN12C renal, 88.9%; in the assay on UO-31 renal, 67.7%. Besides, the growth is 69.1% in the assay on TK-10 renal; 67.7% with ACHN renal; 53.4% with CAKI-1 renal; 78.3% in the assay with A498 renal; 54.4% in the assay on CCRF-CEM leukemia; 62% with MOLT-4 leukemia. Further, the growth in the assay with SR leukemia was 62.6%.
Take `CCCCC1Nc2nc(SC)n(C)c(=O)c2CN(Cc2ccccc2)C1=O` (stereo not given): the growth in the assay with HT29 colon was 105%; with SNB-75 CNS it was 86%; in the assay with SNB-19 CNS, 93.7%; with U251 CNS, 92.2%; in the assay with SK-MEL-5 melanoma it was 96.4%; in the assay with UACC-62 melanoma, 85.9%. Besides, the growth was 88.6% in the assay on LOX IMVI melanoma; 122% in the assay on SK-MEL-28 melanoma; 90% in the assay with SK-MEL-2 melanoma; 82.8% with EKVX NSCLC; 93.4% in the assay with SN12C renal; 72.2% in the assay on UO-31 renal. Besides, the growth with TK-10 renal was 78.3%; in the assay on ACHN renal, 90.2%; in the assay with CAKI-1 renal it was 69.3%; in the assay on A498 renal, 117%; with CCRF-CEM leukemia it was 87%; in the assay on MOLT-4 leukemia it was 120%. The growth in the assay with SR leukemia was 285%.
For the compound `Cc1c(NCc2nnc3n(Cc4ccccc4)c(=O)c4c5c(sc4n23)CCCC5)c(=O)n(-c2ccccc2)n1C`, the growth was 77.2% in the assay with HT29 colon; 98% in the assay on SNB-75 CNS; 79.9% with SNB-19 CNS; 97.6% in the assay on U251 CNS; 81% in the assay with SK-MEL-5 melanoma; 80% in the assay with UACC-62 melanoma. Besides, the growth in the assay with LOX IMVI melanoma is 91.6%; with SK-MEL-28 melanoma, 103%; in the assay with SK-MEL-2 melanoma, 97.1%; in the assay on EKVX NSCLC, 84.7%; with SN12C renal, 96.5%; in the assay on UO-31 renal, 71.4%. The growth in the assay on TK-10 renal is 93.3%; in the assay with ACHN renal it was 96%; in the assay on CAKI-1 renal, 78%; with A498 renal, 75.1%; in the assay on CCRF-CEM leukemia, 4.57% (active); in the assay with MOLT-4 leukemia, 52.7%. Moreover, the growth in the assay with SR leukemia was 68.7%.
With `C[n+]1ccc(Nc2ccc(NC(=O)c3ccc(Nc4cc[n+](C)c5ccc(N)cc45)cc3)cc2)cc1`, the growth is 96.9% in the assay on HT29 colon; 97.2% with SNB-75 CNS; 100% with SNB-19 CNS; 92% in the assay on U251 CNS; 90.4% in the assay on SK-MEL-5 melanoma; 89.2% in the assay with UACC-62 melanoma. For the same compound, the growth is 103% in the assay with LOX IMVI melanoma; 116% in the assay with SK-MEL-28 melanoma; 71.5% in the assay with SK-MEL-2 melanoma; 93.9% with EKVX NSCLC; 88.4% in the assay on SN12C renal; 75.7% in the assay on UO-31 renal. Moreover, the growth in the assay on TK-10 renal is 108%; in the assay on ACHN renal it was 100%; in the assay with CAKI-1 renal, 94.5%; in the assay with A498 renal, 93.9%; with CCRF-CEM leukemia it was 98%; in the assay on MOLT-4 leukemia it was 97.5%. For the same compound, the growth in the assay with SR leukemia was 93.2%.
For `O=c1c(O)cccn1CCCNCCCN(CCCn1cccc(O)c1=O)CCCn1cccc(O)c1=O`, the growth with HT29 colon is 111%; in the assay on SNB-75 CNS it was 104%; in the assay on SNB-19 CNS, 99.8%; in the assay with U251 CNS, 93.8%; in the assay with SK-MEL-5 melanoma, 105%; in the assay on UACC-62 melanoma it was 100%. Moreover, the growth in the assay on LOX IMVI melanoma was 83.8%; with SK-MEL-28 melanoma, 116%; with SK-MEL-2 melanoma, 122%; in the assay on EKVX NSCLC, 93%; in the assay with SN12C renal, 87%; in the assay with UO-31 renal, 104%. The growth in the assay with TK-10 renal was 108%; in the assay with ACHN renal it was 101%; in the assay with CAKI-1 renal, 103%; in the assay with A498 renal, 129%; with MOLT-4 leukemia it was 160%.
With `CCOC(=O)/C=C(/C)Sc1cc(O)c2ccccc2c1O`, the growth in the assay with HT29 colon is 79.7%; in the assay with SNB-75 CNS, -83% (active); in the assay on SNB-19 CNS, -14.7% (active); in the assay with U251 CNS it was 20%; in the assay with SK-MEL-5 melanoma, -99.1% (active); in the assay with UACC-62 melanoma it was 36.3%. In addition, the growth was -36.1% (active) with LOX IMVI melanoma; -53.9% (active) with SK-MEL-28 melanoma; 27.8% in the assay with SK-MEL-2 melanoma; 44.8% in the assay with EKVX NSCLC; -68.3% (active) with SN12C renal; -5.64% (active) in the assay with UO-31 renal. In addition, the growth is 105% with TK-10 renal; 25.2% in the assay on ACHN renal; 46.1% in the assay on CAKI-1 renal; 124% in the assay on A498 renal; 38.4% in the assay on CCRF-CEM leukemia; 33% with MOLT-4 leukemia. The growth with SR leukemia was 17.1%.
Take `COc1cc2c(cc1OCCCOc1ccc(-c3cc4ccccc4c4ccccc34)cc1)N=C[C@@H]1CCCN1C2=O`: the growth was -46.6% (active) in the assay on HT29 colon; -78% (active) with SNB-75 CNS; -46.8% (active) in the assay with SNB-19 CNS; -79.3% (active) in the assay on U251 CNS; -80.2% (active) in the assay on SK-MEL-5 melanoma; -83.6% (active) in the assay with UACC-62 melanoma. The growth with LOX IMVI melanoma is -62.1% (active); in the assay with SK-MEL-28 melanoma, -62.2% (active); in the assay with SK-MEL-2 melanoma, -78.8% (active); in the assay on EKVX NSCLC, -74.1% (active); in the assay with SN12C renal it was -73.5% (active); with UO-31 renal, -59.3% (active). The growth in the assay on TK-10 renal was -75.6% (active); in the assay on ACHN renal it was -85.3% (active); in the assay with CAKI-1 renal, -19.6% (active); with A498 renal it was -82.8% (active); in the assay on CCRF-CEM leukemia, 6.61% (active); with MOLT-4 leukemia, 17.4%. The growth in the assay with SR leukemia was 102%.
